Values joined by “and” are separate entries in the source; they are usually repeats but may differ in a detail not shown here. Equal entries are not always repeated. The campaign covered roughly 5,500 compounds. About 2,000 (36%) were called active. About 18% were inconclusive and are not listed. Rule as the data show it: active = normalized growth mostly below about 0.91 (no sharp cut-off); inconclusive = no clear call, values can overlap the other calls; inactive = mostly above about 0.92. This is one part of the list.
Test: chemical genetic growth profiling, strain panel (AID 1159580);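 also: tested at 20 µM; growth read once vehicle control cultures reached saturation at 30 °C; 1 = growth at the plate median or of vehicle wells; lower values mean less growth of the strain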
Conditions: S. cerevisiae deletion strains, growth OD

Measured: normalized growth

CN=C(NC#N)NCCSCc1nc[nH]c1C
inactive: locus YAL013W, strain DEP1, hits give low values 0.997 | locus YAL021C, strain ccr4, hits give low values 1 | locus YAL026C, strain drs2, hits give low values 0.997 | locus YAL030W, strain snc1, hits give low values 0.998 | locus YAL040C, strain CLN3, hits give low values 1.01 | locus YBL061C, strain skt5, hits give low values 0.991 | locus YBR009C, strain hhf1, hits give low values 0.998 | locus YBR021W, strain FUR4, hits give low values 0.993 | locus YBR023C, strain chs3, hits give low values 0.996 | locus YBR171W, strain sec66, hits give low values 0.996 | locus YBR229C, strain ROT2, hits give low values 0.969 | locus YBR231C, strain swc5, hits give low values 1 | locus YBR279W, strain paf1, hits give low values 0.996 | locus YCL011C, strain gbp2, hits give low values 0.993 | locus YCL016C, strain dcc1, hits give low values 0.989 | locus YCL029C, strain bik1, hits give low values 0.979 | locus YCL061C, strain MRC1, hits give low values 1 | locus YCL069W, strain vba3, hits give low values 1.01 | locus YCR088W, strain abp1, hits give low values 0.998 | locus YDL005C, strain med2, hits give low values 1.01 | locus YDL035C, strain GPR1, hits give low values 1.01 | locus YDL040C, strain nat1, hits give low values 1.01 | locus YDL074C, strain BRE1, hits give low values 1.01 | locus YDL101C, strain DUN1, hits give low values 0.984 | locus YDL134C, strain PPH21, hits give low values 1 | locus YDL185W, strain tfp1, hits give low values 0.977 | locus YDL192W, strain arf1, hits give low values 0.995 | locus YDR001C, strain nth1, hits give low values 1 | locus YDR069C, strain doa4, hits give low values 0.997 | locus YDR101C, strain arx1, hits give low values 0.992 | locus YDR137W, strain rgp1, hits give low values 1.01 | locus YDR150W, strain NUM1, hits give low values 1 | locus YDR159W, strain sac3, hits give low values 0.997 | locus YDR162C, strain NBP2, hits give low values 0.994 | locus YDR195W, strain ref2 0.976 | locus YDR297W, strain sur2, hits give low values 0.997 | locus YDR318W, strain mcm21, hits give low values 0.999 | locus YDR334W, strain swr1, hits give low values 0.996 | locus YDR335W, strain msn5, hits give low values 1.01 | locus YDR363W, strain ESC2, hits give low values 0.998 | locus YDR388W, hits give low values 0.991 | locus YDR392W, strain spt3, hits give low values 0.905 | locus YDR502C, strain sam2, hits give low values 1.02 | locus YEL003W, strain gim4, hits give low values 1.01 | locus YEL037C, strain rad23, hits give low values 0.998 | locus YEL061C, strain CIN8 (second series), hits give low values 1 | locus YEL061C, strain CIN8, hits give low values 0.998 | locus YER002W, strain NOP16, hits give low values 1.02 | locus YER015W, strain faa2, hits give low values 1.01 | locus YER016W, strain bim1, hits give low values 1 | locus YER110C, hits give low values 0.975 | locus YER111C, strain swi4, hits give low values 0.993 | locus YER155C, strain BEM2 (second series), hits give low values 0.97 | locus YER155C, strain BEM2, hits give low values 0.99 | locus YER167W, strain BCK2, hits give low values 0.997 | locus YFR010W, strain ubp6, hits give low values 1 | locus YGL078C, strain dbp3, hits give low values 0.989 | locus YGL086W, strain mad1, hits give low values 1 | locus YGL167C, strain pmr1, hits give low values 0.995 | locus YGL173C, strain kem1, hits give low values 0.997 | locus YGL227W, strain vid30, hits give low values 0.991 | locus YGL240W, strain doc1, hits give low values 0.986 | locus YGL248W, strain PDE1, hits give low values 0.993 | locus YGL253W, strain hxk2, hits give low values 0.997 | locus YGR078C, strain PAC10, hits give low values 0.996 and 1.01 | locus YGR135W, strain pre9, hits give low values 0.992 | locus YGR229C, strain SMI1, hits give low values 0.996 | locus YGR252W, strain gcn5, hits give low values 1.1 | locus YHR013C, strain ard1, hits give low values 0.972 | locus YHR027C, strain rpn1, hits give low values 0.993 | locus YHR030C, strain SLT2, hits give low values 0.977 and 1.03 | locus YHR079C, strain IRE1 (second series), hits give low values 0.986 | locus YHR079C, strain IRE1, hits give low values 1.07 | locus YHR094C, strain hxt1, hits give low values 0.99 | locus YHR129C, strain ARP1, hits give low values 0.985 | locus YHR142W, strain chs7, hits give low values 0.998 | locus YHR200W, strain rpn10, hits give low values 0.99 | locus YIL066C, strain RNR3, hits give low values 0.998 | locus YIL073C, strain SPO22, hits give low values 1.01 | locus YIL125W, strain kgd1, hits give low values 0.992 | locus YIR030C, strain dcg1, hits give low values 0.991 | locus YJL092W, strain hpr5, hits give low values 0.994 | locus YJL095W, strain BCK1 (second series), hits give low values 0.996 | locus YJL095W, strain BCK1, hits give low values 0.952 and 1.02 | locus YJL115W, strain asf1, hits give low values 1 | locus YJL129C, strain trk1, hits give low values 1.01 | locus YJL134W, strain LCB3, hits give low values 0.996 | locus YJL154C, strain vps35, hits give low values 1.01 | locus YJL164C, strain tpk1, hits give low values 0.992 | locus YJL166W, strain qcr8, hits give low values 1 | locus YJL168C, strain set2, hits give low values 0.983 | locus YJL187C, strain SWE1 (second series), hits give low values 0.988 | locus YJL187C, strain SWE1, hits give low values 1 | locus YJR043C, strain POL32, hits give low values 0.98 | locus YJR066W, strain TOR1, hits give low values 0.997

— PubChem BioAssay AID1159580 (chemical genetic matrix, 2015)
